BRCA1 expr up: qHTS Assay to Identify Small Molecule Activators of BRCA1 Expression; MCF7-BRCA1-FFLuc reporter, luminescence, 48 h; response scale: scaled: vehicle 0%, 10 µM genistein 100%; Potency, µM (doses to about 46.1 µM), most hits filed as activators; 380,000 tested, 1.1% active; AID 624202, 2012; note: nearly all actives have a fitted effect of over 80% in size
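Activators of BRCA1 expression were detected as increased firefly luciferase luminescence in engineered MCF7 cells after 48 h compound incubation. Signals were scaled to genistein 10 microM as full activation.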
IL-2 act: qHTS of IL-2 Activators. IL-2 activation reporter assay, cell-based qHTS; stimulated with anti-CD3/CD4/CD28 beads; in transgenic mouse T cells. activation, % (series mostly up to about 46 µM). 360,000 tested, 0.065% active. AID 652025, 2013; in the data active = activation above about 50%; inconclusive = mostly about 30% to 49%
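Unstimulated transgenic mouse T cells preincubated 60 min with compound, then stimulated with anti-CD3/anti-CD4-coated beads plus anti-CD28 for 18 h at 37 degrees C. IL-2 response read as EGFP and DsRed fluorescence by plate cytometry.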
TrxR1 inh: qHTS Assay for Inhibitors of Mammalian Selenoprotein Thioredoxin Reductase 1 (TrxR1): qHTS; Thioredoxin reductase 1, cytoplasmic (Rattus norvegicus), O89049; recombinant rTrxR1, NADPH fluorescence consumption, selenite substrate; Potency, µM (doses to about 114 µM), hits mostly inhibitors; 390,000 tested, 1% active; note: nearly all actives have a fitted effect of over 65% in size
Target sequence (O89049 whole entry, looked up): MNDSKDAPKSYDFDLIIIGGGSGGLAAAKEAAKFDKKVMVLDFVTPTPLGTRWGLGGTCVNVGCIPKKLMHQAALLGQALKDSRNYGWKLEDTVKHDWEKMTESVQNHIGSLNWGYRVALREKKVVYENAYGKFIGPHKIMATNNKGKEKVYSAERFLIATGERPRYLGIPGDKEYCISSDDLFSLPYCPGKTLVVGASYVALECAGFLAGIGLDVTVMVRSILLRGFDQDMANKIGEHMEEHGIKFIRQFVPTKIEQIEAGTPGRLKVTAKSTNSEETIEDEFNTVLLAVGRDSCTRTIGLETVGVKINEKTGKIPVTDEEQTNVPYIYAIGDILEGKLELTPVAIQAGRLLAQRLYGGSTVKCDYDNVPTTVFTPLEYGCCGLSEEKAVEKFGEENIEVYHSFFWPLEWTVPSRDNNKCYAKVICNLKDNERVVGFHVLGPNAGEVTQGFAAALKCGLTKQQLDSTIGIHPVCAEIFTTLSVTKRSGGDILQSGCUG
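Rat TrxR1 (90 nM in the dispensed reagent) was pre-reduced with 400 uM NADPH for 5 min at room temperature, then incubated with compound for 15 min. After 400 uM selenite was added, NADPH fluorescence (Ex 340/Em 450 nm) was followed for 8 min.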
IDH1 R132H inh: qHTS for Inhibitors of mutant isocitrate dehydrogenase 1 (IDH1): qHTS; Isocitrate dehydrogenase [NADP] cytoplasmic (Homo sapiens), O75874; IDH1-R132H enzyme, NADPH consumption, diaphorase/resazurin fluorescence; Potency, µM (top dose mostly 76.6 µM), most hits filed as inhibitors; 390,000 tested, 0.093% active; note: nearly all actives have a fitted effect of over 65% in size
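IDH1-R132H (0.5 ug/mL) preincubated 30 min with compound, then NADPH (0.016 mM) and alpha-KG (2 mM) added; 80 min at RT, pH 7.5. Remaining NADPH coupled via diaphorase/resazurin to fluorescence (540/590 nm); concentration-response curves normalized to no-enzyme control.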
TrxR1 substrate: qHTS Assay for Substrates of Mammalian Selenoprotein Thioredoxin Reductase 1 (TrxR1): qHTS; purified TrxR1 substrate turnover, NADPH consumption readout; Potency, µM (highest dose often 114 µM); 390,000 tested, 0.01% active; AID 588456, 2011; note: nearly all actives have a fitted effect of over 50% in size
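Rat TrxR1, dispensed at 90 nM, was prereduced with 400 uM NADPH (final) for 5 min at ~22 deg C, then incubated with compound 15 min before 400 uM selenite. A first-read NADPH fluorescence drop versus no-compound background flagged substrates.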
Giardia killer: Small Molecules that selectively kill Giardia lamblia: qHTS; Giardia lamblia trophozoite viability; activity change, % at 7.66 µM, hits read low; 340,000 tested, 0.15% active; AID 540267, 2011; in the data active = activity change below about -80%; inconclusive = between about -30% and that limit;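 note: parasites exposed to compound for two days anaerobically before the ATP read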
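Giardia lamblia trophozoites (100 cells/well) were incubated with compounds for 48 h at 37 deg C under anaerobic conditions. Viability was read as ATP content by one-step luminescence after 15-30 min at room temperature.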
A number is an active result; – = inactive; ? = inconclusive; · = not tested or not shown; ! = a repeat was not active; [ ] = another dose, or the depositor's remark. A selection: hits, their analogues and other compounds. The true share with any hit is near 2.2%. Unless noted, calls come from the whole dose curve; as a rule, active = well fitted curve in the direction sought with a large enough effect; inconclusive = small, poorly fitted or top-dose-only effect, or another doubt; inactive = no such curve, though single readings can be large; an effect the other way counts as inactive or inconclusive.

SMILES	BRCA1 expr up	IL-2 act	TrxR1 inh	IDH1 R132H inh	TrxR1 substrate	Giardia killer
Cc1cc2nc(-c3ccc[nH]c3=O)[nH]c2cc1C	–	–	–	–	–	-94
COc1cccc(C(Nc2ccccn2)c2oc(CO)cc(=O)c2O)c1 (stereo not given)	–	–	71µM	–	–	–
Cc1c(C(=O)O)cccc1-c1ccc(/C=C2/NC(=O)N(c3ccccc3)C2=O)o1	–	–	–	–	–	–
Cc1cc(C)c(Cn2c3ccccc3c3cnn(CC(=O)NCCc4ccccc4)c(=O)c32)c(C)c1	·	·	–	–	–	·
O=C(O)c1ccc(-c2ccc(OS(=O)(=O)c3ccccc3F)cc2)cc1	12.6µM	–	–	–	–	–
c1ccc(CNc2ncnc3c2ncn3C2CCCCO2)cc1 (stereo not given)	12.6µM	–	–	–	–	–
CC(C)(C)c1ccc(C(=O)Nc2ccc(NC(=O)c3ccc(Cl)c(Cl)c3)cc2)cc1	·	·	–	–	–	·
Cc1ccc(S(=O)(=O)CCC(=O)c2ccc(F)cc2)cc1	–	–	1.58µM	–	–	–
COc1ccc(C(=O)CCN2CCN(c3ccccc3OC)CC2)cc1	–	–	14µM	–	–	–
COc1ccc(OCc2cc(C(=O)NCC3CCCCO3)no2)c(Cl)c1 (stereo not given)	13µM	–	–	–	–	–
CSc1cccc(NC(=O)C2CCCN(C(=O)c3cnn(-c4ccc(F)cc4)c3-n3cccc3)C2)c1 (stereo not given)	·	·	–	–	–	·
CN(C)c1ccc2ccc3cccc4ccc1c2c34	·	·	–	·	–	·
CCC(Sc1ncccc1C(=O)Oc1ccccc1Cl)C(=O)Nc1ccccc1OC (stereo not given)	·	·	–	–	–	·
COC(=O)CN1C(=O)CSc2ccc(S(=O)(=O)N3CCOCC3)cc21	·	·	–	–	–	·
CCN(CC)c1ccc(/C=C(/C#N)c2nc3ccc(C)cc3[nH]2)c(OC(C)C)c1	–	218	–	–	–	–
Cc1c([N+](=O)[O-])cc(N2C(=O)C=CC2=O)cc1[N+](=O)[O-]	–	–	3.2µM	–	–	–
COCCN(C(=O)CCl)C(C(=O)NC1CCCCC1)c1ccccc1C (stereo not given)	–	–	28.2µM	–	–	–
COc1ccc(CN2COc3ccc4c(C)cc(=O)oc4c3C2)cc1	–	·	–	–	–	·
CCOc1ccccc1NC(=O)Cn1c(=O)n(CCC(C)C)c(=O)c2cccnc21	–	·	–	–	–	·
CCn1nnc2cc(C(=O)Nc3cccc(C)c3C)ccc21	·	·	–	–	–	·
COc1cc2c(cc1OC)-c1c(OC)c(OC)cc3ccnc(c13)C2=O	–	–	–	–	–	-84.3
O=C(Cn1nnc(-c2ccccc2F)n1)N1CCCCC1	8.91µM	–	–	–	–	–
Cc1ccccc1Cn1nnc2c(=O)[nH]c(C3CCN(C(=O)c4ccccc4Cl)CC3)nc21	·	·	–	–	–	·
COC(=O)C(=C/C(C)=C/c1cccnc1)C(=O)OC	–	–	56µM	–	–	–
C=CCn1c(O)c(N=NC(=O)CNC(=O)/C=C/c2ccco2)c2ccccc21	–	–	14.1µM	–	–	–
SMILES	BRCA1 expr up	IL-2 act	TrxR1 inh	IDH1 R132H inh	TrxR1 substrate	Giardia killer
Clc1ccccc1OCc1nc(-c2ccncc2)no1	5µM	–	–	–	–	–
COc1cccc(C2C(C(=O)/C=C/c3ccco3)=C(O)C(=O)N2CCN2CCOCC2)c1 (stereo not given)	–	–	10µM	–	–	–
Clc1ccc(OCc2nc(-c3ccncc3)no2)c(Br)c1	4µM	–	–	–	–	–
O=C(CNC(=O)c1ccccc1)Sc1ccccc1	–	–	13µM	–	–	–
CC[C@@H](C)[C@H](NC(=O)OCc1ccccc1)c1nnc([C@@H](NC(=O)OCc2ccccc2)[C@@H](C)CC)o1	–	–	–	–	–	–
N#CN=c1snc(-c2ccccc2)n1-c1ccc(Br)cc1	–	·	–[0.0914 µM]	·	–[0.0914 µM]	–
CCc1cccc(C)c1NC(=O)CSc1nc2ccccc2nc1Cc1ccccc1	·	·	–	–	–	·
Cc1cc(/C=C2\C(=O)NN(c3ccccc3)C2=O)c(C)n1-c1ccccc1O	10µM	–	–	–	–	–
CC(C)c1ccc(NCCC(=O)c2cccs2)cc1	–	–	2.8µM	–	–	–
Cc1ccc(NC(=O)CN2C(=O)C(c3ccc(C)cc3)=NC23CCCCCC3)cc1	·	·	–	·	–	·
COc1cccc(NC(=O)c2oc3ccccc3c2NC(=O)Cc2cccc(C)c2)c1	·	·	–	–	–	·
Cc1cc(=O)n2c(C(=O)Nc3ccc(F)c(Cl)c3)c(C(=O)Nc3cccc(C)c3C)sc2n1	·	·	–	–	–	·
CCC(=O)Nc1cc(SCCO)cc([N+](=O)[O-])c1	–	–	–	–	–	–
O=C(Nc1ccc(N2CCOCC2)cc1)C1CCN(C(=O)OCc2ccccc2)CC1	2.8µM	–	–	–	–	–
COc1ccc(OCc2cc(C(=O)NC(C)Cc3cnccn3)no2)c(Cl)c1 (stereo not given)	11µM	–	–	–	–	–
CCc1nnc(NS(=O)(=O)c2ccc(NC(=S)NC(=O)/C=C/c3ccc([N+](=O)[O-])cc3)cc2)s1	–	–	–	–	–	–
O=C1OC(c2ccccc2)=NC12CC2c1ccc(Cl)cc1 (stereo not given)	–	–	7.9µM	–	–	–
COC1=C2C[C@H](C)C[C@H](OC)[C@@H](O)[C@@H](C)C=C(C)[C@H](OC(N)=O)[C@@H](OC)C=CC=C(C)C(=O)NC(=CC1=O)C2=O	–	·	50µM	·	–	–
CN=c1c([N+](=O)[O-])nn(-c2ccc3c(c2)OCCO3)n1O	–	–	–	–	–	?
Fc1cccc(CSc2ncnc3c2ncn3C2CCCCO2)c1 (stereo not given)	?	–	–[2.29 µM]	–	–	–
CC[N+](CC)(CC)c1ccc(/C=C/c2ccnc3ccccc23)cc1	·	·	–	·	–	·
COc1ccc2oc(=O)c(-c3nc(C)cs3)cc2c1	?	–	–	–	–	–
CC(=O)Nc1nonc1-c1nc2ccccc2n1N(C(C)=O)C(C)=O	–	–	56µM	–	–	–
O=C(c1ccc([N+](=O)[O-])o1)N1CCN(c2nc3c(Cl)cccc3s2)CC1	–	–	40µM	–	–	?
O=[N+]([O-])c1nn(-c2ccccc2)[n+]([O-])c1N1CCN(c2ccccc2)CC1	–	–	–	–	–	-81.1
CC1CCC(NC(=O)N(CCCl)N=O)CC1 (stereo not given)	5.01µM	–	–	–	–	–
CC(=O)c1sc(N/N=C\c2ccc(Br)cc2)nc1C	3.55µM	–	–	–	–	–
CCc1ccc(NC(=O)CCn2c(-c3ccc(OC)cc3)cc(C(C)=O)c2C)cc1	·	·	–	–	–	·

From PubChem BioAssay
